Drawing on PubChem BioAssay, this text covers composite z-score and z-score for 15 compounds.

Assay [1] relates to PRMT1 (protein arginine N-methyltransferase 1). In words: PRMT1 binders on small-molecule microarrays, primary screen, biochemical, small-molecule microarray, 635 nm fluorescence (AID 1088).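 Also: binding of Prmt1 protein to compounds spotted on small-molecule microarray slides.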 As to conditions: small-molecule microarray binding, higher = more signal.
Assay [2] is described as follows: yeast growth modulation, basal conditions, primary screen, YJM789 clinical isolate, OD600, 24 h (AID 1089).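 Also: growth of clinical yeast isolate S. cerevisiae YJM 789 seeded 1000 cells per well; test concentration not given here.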 As to conditions: S. cerevisiae YJM789 growth, higher = more signal, called active from +8 up or from −8 down.
Assay [3] can be described thus: fission yeast growth modulation, primary screen, strain 972, OD600, 24 h, no modulator (AID 1090).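 Also: basal condition with compound alone and no growth modifier present; test concentration not given here.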 As to conditions: S. pombe 972 growth, higher = more signal, called active from +8 up or from −8 down.
The nature of assay [4]: S. cerevisiae growth modulation with rapamycin, primary screen, strain BY4716, OD600, 96 h (AID 1091). Also: test concentration not given here. As to conditions: higher = more signal, called active from +8 up or from −8 down.
Assay [5] has as its target Torsin-1A-interacting protein 2 (Homo sapiens) (UniProt Q8NFQ8). As to the kind of experiment: LULL1 binders on small-molecule microarray, primary screen, cell lysate, human LULL1 lysate, 635/667 nm fluorescence (AID 1092).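 Also: probe is lysate of COS7 cells overexpressing human LULL1; score merges per-feature 667 nm fluorescence with signal-to-noise.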 As to conditions: hLULL1 lysate binding, 635 nm fluorescence, higher = more signal.
A short description of assay [6]: E. coli growth modulation, two-sided OD650, primary screen, E. coli filamentation project, strain DRC41, 24 h (AID 1093).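 Also: MC1000 strain lacking acrAB efflux and sulA so SOS filamentation is blocked; test concentration not given here.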 As to conditions: OD650, 24 h, higher = more signal, called active from +8 up or from −8 down.
Assay [7] can be described thus: small-molecule microarray binders of probe aLefty2, primary screen, biochemical, biotinylated probe, 635/667 nm fluorescence (AID 1094).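 Also: score merges spot fluorescence near 667 nm with spot signal-to-noise ratio.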 As to conditions: higher = more signal.
In assay [8] the test system is Noggin (protein binding on small-molecule microarray). In words: Noggin binders on small-molecule microarray, primary screen, biochemical, 635/667 nm fluorescence (AID 1095).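 Also: score merges 667 nm feature fluorescence with signal to noise over triplicate slides.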 As to conditions: 635 nm fluorescence, higher = more signal.
The target in assay [9] is Neurogenic locus notch homolog protein 3 (Homo sapiens) (UniProt Q9UM47). As to the kind of experiment: NOTCH3 binders on small-molecule microarray, primary screen, biochemical, 635/667 nm fluorescence (AID 1096). As to conditions: NOTCH3 binding, 635 nm fluorescence, higher = more signal.
Neurogenic locus notch homolog protein 3 (Homo sapiens), sequence (Q9UM47 whole entry, looked up): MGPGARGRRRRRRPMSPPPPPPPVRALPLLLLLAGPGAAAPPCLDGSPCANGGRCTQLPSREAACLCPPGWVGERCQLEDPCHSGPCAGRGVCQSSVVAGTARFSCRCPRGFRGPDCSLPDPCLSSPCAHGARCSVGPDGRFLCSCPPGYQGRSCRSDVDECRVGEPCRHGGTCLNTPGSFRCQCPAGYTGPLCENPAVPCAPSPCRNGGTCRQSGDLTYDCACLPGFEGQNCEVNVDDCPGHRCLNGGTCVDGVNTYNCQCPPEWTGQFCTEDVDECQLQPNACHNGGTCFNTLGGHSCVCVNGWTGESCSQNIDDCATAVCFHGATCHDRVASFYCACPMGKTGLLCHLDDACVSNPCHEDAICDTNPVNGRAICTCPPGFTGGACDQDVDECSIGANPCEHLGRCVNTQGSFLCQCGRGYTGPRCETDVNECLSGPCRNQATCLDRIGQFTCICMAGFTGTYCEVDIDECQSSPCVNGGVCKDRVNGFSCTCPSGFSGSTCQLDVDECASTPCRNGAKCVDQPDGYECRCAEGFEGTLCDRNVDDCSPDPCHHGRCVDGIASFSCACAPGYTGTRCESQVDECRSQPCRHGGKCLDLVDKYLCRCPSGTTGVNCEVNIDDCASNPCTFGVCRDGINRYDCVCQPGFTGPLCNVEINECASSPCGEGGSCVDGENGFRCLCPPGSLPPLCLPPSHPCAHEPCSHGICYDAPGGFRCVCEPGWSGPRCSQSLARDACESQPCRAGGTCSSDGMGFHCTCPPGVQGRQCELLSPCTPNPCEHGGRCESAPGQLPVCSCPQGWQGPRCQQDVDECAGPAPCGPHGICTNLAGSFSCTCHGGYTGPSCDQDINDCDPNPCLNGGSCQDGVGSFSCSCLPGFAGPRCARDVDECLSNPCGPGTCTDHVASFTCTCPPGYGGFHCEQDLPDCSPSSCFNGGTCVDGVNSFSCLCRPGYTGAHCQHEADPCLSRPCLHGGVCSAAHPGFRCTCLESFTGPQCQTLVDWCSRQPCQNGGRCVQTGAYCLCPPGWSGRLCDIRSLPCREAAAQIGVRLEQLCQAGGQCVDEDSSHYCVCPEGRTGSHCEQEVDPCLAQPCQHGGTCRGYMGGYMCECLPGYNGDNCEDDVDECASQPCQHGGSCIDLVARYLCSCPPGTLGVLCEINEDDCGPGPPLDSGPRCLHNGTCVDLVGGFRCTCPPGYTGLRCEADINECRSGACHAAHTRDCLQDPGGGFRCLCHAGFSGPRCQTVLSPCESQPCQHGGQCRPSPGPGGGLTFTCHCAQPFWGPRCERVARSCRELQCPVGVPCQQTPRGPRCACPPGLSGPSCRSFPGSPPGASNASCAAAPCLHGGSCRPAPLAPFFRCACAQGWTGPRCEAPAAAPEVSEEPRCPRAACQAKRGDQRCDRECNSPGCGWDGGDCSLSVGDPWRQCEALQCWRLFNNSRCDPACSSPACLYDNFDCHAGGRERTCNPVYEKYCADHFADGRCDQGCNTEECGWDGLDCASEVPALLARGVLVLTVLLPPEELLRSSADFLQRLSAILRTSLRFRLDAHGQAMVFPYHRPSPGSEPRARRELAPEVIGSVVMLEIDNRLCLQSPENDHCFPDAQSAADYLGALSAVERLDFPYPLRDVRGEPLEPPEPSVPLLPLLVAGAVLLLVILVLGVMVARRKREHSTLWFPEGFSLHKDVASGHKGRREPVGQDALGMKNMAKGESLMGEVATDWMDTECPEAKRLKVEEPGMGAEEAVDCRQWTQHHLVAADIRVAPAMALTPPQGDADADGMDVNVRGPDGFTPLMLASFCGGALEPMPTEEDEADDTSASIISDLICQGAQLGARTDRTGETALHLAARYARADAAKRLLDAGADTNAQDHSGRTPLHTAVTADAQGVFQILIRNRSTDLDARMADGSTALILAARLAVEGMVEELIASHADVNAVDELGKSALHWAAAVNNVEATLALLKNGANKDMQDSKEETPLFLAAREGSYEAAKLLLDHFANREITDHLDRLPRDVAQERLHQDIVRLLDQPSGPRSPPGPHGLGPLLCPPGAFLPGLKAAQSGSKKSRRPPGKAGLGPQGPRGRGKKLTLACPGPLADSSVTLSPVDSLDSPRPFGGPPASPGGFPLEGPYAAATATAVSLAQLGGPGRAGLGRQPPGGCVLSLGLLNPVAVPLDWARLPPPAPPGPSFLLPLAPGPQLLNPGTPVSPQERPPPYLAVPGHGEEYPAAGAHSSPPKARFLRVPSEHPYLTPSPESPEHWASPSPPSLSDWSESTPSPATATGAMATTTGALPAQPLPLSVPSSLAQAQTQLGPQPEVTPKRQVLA
Assay [10] can be described thus: small-molecule microarray binders of probe aEGFR, primary screen, biochemical, biotinylated probe, 635/667 nm fluorescence (AID 1097).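 Also: probe is a biotinylated anti-EGFR antibody binding compounds printed on slides; score combines fluorescence near 667 nm and signal to noise of each spot.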 As to conditions: higher = more signal.

Calls of active or inactive are those of the source.

Torsin-1A-interacting protein 2 (Homo sapiens), sequence (Q8NFQ8 whole entry, looked up): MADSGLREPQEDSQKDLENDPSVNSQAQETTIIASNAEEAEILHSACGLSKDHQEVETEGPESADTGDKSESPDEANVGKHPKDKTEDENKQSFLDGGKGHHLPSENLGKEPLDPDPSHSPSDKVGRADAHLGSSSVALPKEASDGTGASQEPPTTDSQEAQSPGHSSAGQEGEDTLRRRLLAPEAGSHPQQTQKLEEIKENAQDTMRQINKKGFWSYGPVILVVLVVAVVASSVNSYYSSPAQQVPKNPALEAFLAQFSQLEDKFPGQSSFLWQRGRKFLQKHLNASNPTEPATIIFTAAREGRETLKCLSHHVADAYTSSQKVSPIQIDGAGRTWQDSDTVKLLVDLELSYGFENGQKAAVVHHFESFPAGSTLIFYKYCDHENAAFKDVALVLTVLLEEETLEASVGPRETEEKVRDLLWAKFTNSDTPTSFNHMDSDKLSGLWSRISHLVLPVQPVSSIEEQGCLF

Take `COCCCNC(=O)[C@@]1(CCC(=O)OC(C)(C)C)N=C(c2ccc(OCCCO)cc2)O[C@H]1c1ccccc1`: the composite z-score amounted to 1.53 in [1]; 3.51 in assay [5]; 0.0296 in assay [7]; 1.56 in assay [8]; 0.275 in [9]; 0.0682 in assay [10]. In addition, the z-score was 0.241 (inactive) in assay [2], -0.629 (inactive) in [3], 0.0716 (inactive) in assay [4] and 1.25 (inactive) in [6].
Turning to `C=C(COC)/C(=C/C[C@@H](OC(C)=O)c1cccc(OCCO)c1)c1cnc2ccccc2c1`, the composite z-score in assay [1] is 1.38; in assay [5], 1.07; in [7] it was 0.0303; in assay [8], 0.822; in assay [9], 1.04; in assay [10] it was -0.0653. Also, the z-score in assay [2] is -2.07 (inactive); in assay [3], -6.62 (inactive); in assay [4], -1.38 (inactive); in assay [6], 1.03 (inactive).
In the case of `COc1ccc([Si](C)(C)[C@H]2[C@H](CC(=O)N3CCC[C@H]3CO)O[C@@]3(C(=O)N(C)c4c(Br)cc(C)cc43)[C@@H]2C)cc1`, the composite z-score came to 1.54 in assay [1]; 3.42 in assay [5]; 0.412 in [7]; 2.05 in assay [8]; 0.498 in assay [9]; 0.459 in assay [10]. Moreover, the z-score in assay [2] was -0.749 (inactive); in assay [3] it was -0.108 (inactive); in assay [4], -0.385 (inactive); in assay [6], -0.2 (inactive).
For the compound `CCCCCCCCCCC(O)C1C=CC2C(=O)N(C)C(=O)C2N1Nc1ccccc1` (stereo not given), the composite z-score in assay [1] was -1.19; in [5] it was 0.8; in assay [7], -0.405; in assay [8] it was -0.387; in assay [9] it was -1.4; in [10], -0.247. Besides, the z-score is 0.875 (inactive) in assay [2], -1.53 (inactive) in assay [3], 0.882 (inactive) in assay [4] and -1.87 (inactive) in [6].
With `CC(C)Cc1ccc(CN2CC[C@@H](NC(=O)c3ccccc3)C2)cc1`, the composite z-score is -0.174 in assay [1]; -0.0003 in assay [5]; -0.167 in assay [7]; 0.666 in assay [8]; -0.0255 in assay [9]; -0.157 in assay [10]. The z-score was -0.216 (inactive) in assay [2], -21.2 (active) in [3], 0.237 (inactive) in [4] and -0.219 (inactive) in assay [6].
On to `COC(=O)[C@@]1(Cc2ccc(OC)cc2)[C@H]2c3cc(C(=O)N(C)C)n(Cc4c(CO)[nH]cc(C)c4=O)c3C[C@H]2CN1C(=O)c1ccccc1`, for which the composite z-score was -0.922 in assay [1]; 3.22 in assay [5]; 0.334 in [7]; 0.0072 in [8]; 0.0193 in assay [9]; 0.215 in assay [10]. In addition, the z-score in [2] is 0.0886 (inactive); in [3], 0.95 (inactive); in assay [4], -0.622 (inactive); in [6], -1.28 (inactive).
Turning to `C=CC[C@H](OC(=O)Nc1ccc(SC)cc1)c1ccc(O)c(F)c1`, the composite z-score in assay [1] was -0.487; in [5], 1.04; in [7], -0.106; in [8], -0.176; in assay [9], 0.223; in assay [10], -0.14. Moreover, the z-score is -22.7 (active) in [2], -19.7 (active) in assay [3], -1.19 (inactive) in [4] and 0.622 (inactive) in [6].
For the compound `COc1ccc([Si](C)(C)[C@@H]2[C@@H](CC(=O)N3Cc4ccccc4C[C@H]3CO)O[C@]3(C(=O)N(Cc4ccc(I)cc4)c4ccccc43)[C@H]2C)cc1`, the composite z-score in [1] was 1.57; in [5] it was 0.603; in [7], 0.0007; in assay [8], 1.92; in assay [9], 1.1; in assay [10], -0.0982. The z-score in [2] was 0.391 (inactive); in [3], 0.956 (inactive); in assay [4], 2.07 (inactive); in assay [6], 2.19 (inactive).
For the compound `CCCC[C@@H](O)C1=C(C)Cn2c(=O)n(-c3ccccc3)c(=O)n2[C@H]1CO`, the composite z-score in assay [1] is -0.23; in [5], -0.249; in assay [7], -0.218; in assay [8], -0.0422; in assay [9], -0.839; in assay [10], -0.0517. Further, the z-score in assay [2] is -1.43 (inactive); in assay [3], -1.39 (inactive); in [4], -0.846 (inactive); in [6], 2.53 (inactive).
In the case of `CCCC=C(CCC)[C@@H](NC(=O)c1ccc(C(=O)OC)cc1)c1ccc(C(=O)OC)cc1`, the composite z-score in [1] turned out to be 0.0599; in assay [5], 2.85; in assay [7], 0.177; in [8], 0.294; in [9], 0.251; in assay [10] it was 0.0173. Further, the z-score was 0.57 (inactive) in assay [2], 0.311 (inactive) in assay [3], 0.182 (inactive) in [4] and -1.29 (inactive) in [6].
Regarding `COCCCNC(=O)[C@@]1(c2ccc([N+](=O)[O-])cc2)CC(=O)N(C2CCCCC2)[C@@H]1c1ccc(CO)cc1I`, the composite z-score in assay [1] was 1.54; in assay [5], 0.83; in [7], 0.0561; in assay [8], 0.39; in [9], 0.0429; in [10] it was -0.0967. Also, the z-score in assay [2] was -0.307 (inactive); in assay [3] it was -0.314 (inactive); in [4] it was -0.0938 (inactive); in [6] it was 0.556 (inactive).
Consider `O=C1N(Cc2ccccc2)c2ccccc2C[C@@]12N=C(c1ccc(OCCCO)cc1)O[C@H]2c1ccccc1`, for which the composite z-score in assay [1] was 1.55; in assay [5], 3.03; in assay [7], 0.0686; in [8], 0.591; in assay [9], 1; in assay [10], -0.178. Moreover, the z-score in assay [2] was -0.789 (inactive); in assay [3], -2.61 (inactive); in [4], 3.55 (inactive); in [6], -0.788 (inactive).
Consider `O=C1C[C@@](C(=O)NCC(F)(F)F)(c2ccc([N+](=O)[O-])cc2)[C@@H](c2ccc(CO)cc2I)N1CC12CC3CC(CC(C3)C1)C2`, for which the composite z-score in [1] is 1.55; in assay [5] it was 2.73; in [7] it was -0.189; in assay [8] it was 0.515; in assay [9] it was 0.978; in assay [10] it was -0.206. The z-score in assay [2] is -1.36 (inactive); in assay [3] it was -0.301 (inactive); in assay [4], 21.1 (active); in assay [6] it was 0.548 (inactive).
In the case of `COc1cc2c(cc1OC)CN(C(=O)[C@@H]1[C@H]3C(=O)O[C@H](c4ccccc4)[C@H](c4ccccc4)N3[C@H](c3ccc(O)cc3)[C@@]13C(=O)Nc1ccc(C#CC4=CCCCC4)cc13)CC2`, the composite z-score in assay [1] is 1.55; in assay [5] it was 2.44; in assay [7] it was -0.0753; in assay [8], 0.82; in [9], 1.08; in assay [10], 0.0324. The z-score was 1.63 (inactive) in assay [2], -0.921 (inactive) in [3], 1.88 (inactive) in assay [4] and 2.11 (inactive) in assay [6].
With `CC1CC/C=C\[C@H]2OC34C=CCN(CCN5CCOCC5)C(=O)[C@H]3N(C(CO)C(C)C)C(=O)[C@@H]4C2C(=O)O1` (stereo not given in full), the composite z-score was 1.42 in assay [1]; 3.2 in assay [5]; -0.109 in assay [7]; 0.122 in [8]; 0.398 in assay [9]; -0.0332 in [10]. Besides, the z-score in assay [2] was -0.662 (inactive); in [3], -0.145 (inactive); in [4] it was -0.188 (inactive); in assay [6] it was -0.651 (inactive).
